Compound activity deposited in PubChem by Broad Institute.
Sampled rows, rich in hits. Any-hit rate of the full collection: about 4%.
ERAP1 HTS inh = ERAP1 (human) enzyme inhibition. Q9NZ08. 340,000 tested, 0.15% active. recombinant ERAP1, Leu-AMC fluorescence, 60 min. inhibition, % at 10.7 µM;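 active = mean replicate inhibition of at least 30%, or all replicates individually reaching that 30% level; inactive = mean below 30% and not every replicate reaching it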;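 note: 0% = neutral control wells and 100% = L-leucinethiol positive control wells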
FGF22 binding = binders of recombinant human FGF22 by thermal shift; Q9HCT0; AID 651658; activity (Tm shift, normalised), % at 9.99 µM; SYPRO orange fluorescence; percent of sucrose octasulfate shift, DMSO zero; 340,000 tested, 1.5% active;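 active = mean Tm shift, scaled 0 neutral to 100 positive control, at about 1.3% or above, every replicate too, limit read from the data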
AF4-AF9 inh = blocks AF4 peptide binding to human AF9; AlphaScreen, biotin-AF4 peptide binding to FLAG-AF9; inhibition, % at 10 µM; 350,000 tested, 0.47% active; AID 651704;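 active = every replicate reaching a set inhibition limit, whatever the replicate mean, cut at about 25% in these data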;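 note: 0% = plate neutral control median and 100% = total signal loss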
RAD52 anneal inh = RAD52 (human) annealing inhibition | P43351 | recombinant RAD52 DNA annealing, FRET fluorescence | inhibition, % at 18.7 µM | 360,000 tested, 0.46% active;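 active = every replicate showing at least 50% inhibition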
Target sequence (P43351 whole entry, looked up): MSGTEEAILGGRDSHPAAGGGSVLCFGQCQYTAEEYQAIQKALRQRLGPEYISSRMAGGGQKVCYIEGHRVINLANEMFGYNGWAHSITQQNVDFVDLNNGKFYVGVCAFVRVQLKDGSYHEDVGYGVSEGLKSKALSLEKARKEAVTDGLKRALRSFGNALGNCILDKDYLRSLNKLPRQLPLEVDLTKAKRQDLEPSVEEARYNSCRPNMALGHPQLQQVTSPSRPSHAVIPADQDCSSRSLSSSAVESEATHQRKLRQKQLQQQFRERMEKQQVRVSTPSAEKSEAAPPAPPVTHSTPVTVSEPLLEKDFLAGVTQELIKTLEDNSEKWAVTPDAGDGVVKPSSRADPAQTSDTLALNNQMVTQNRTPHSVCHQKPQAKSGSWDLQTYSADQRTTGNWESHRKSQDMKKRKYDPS
DENV2 CPE = protects cells from dengue virus 2 cytopathic effect | AID 651640 | DENV2-infected cells, cytopathic effect rescue, plate reader | CPE inhibition, % at 9.99 µM | 350,000 tested, 1.7% active; in the data active = CPE inhibition above about 20%, passing the limit was not always enough; tested in BHK-21 cells;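 note: 0% = median of neutral control wells and 100% = median of positive control wells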
* = called active by the depositor; · = no result shown.

SMILES	ERAP1 HTS inh	FGF22 binding	AF4-AF9 inh	RAD52 anneal inh	DENV2 CPE
COc1ccc(NC(=O)N(C)C[C@H]2Oc3ccc(NC(=O)NC(C)C)cc3C(=O)N([C@@H](C)CO)C[C@@H]2C)cc1	1	0	-1	18	5
COc1cc2c(cc1NC(=O)/C=C/c1ccc([N+](=O)[O-])cc1)oc1ccccc12	-2	0	-7	-6	39*
C[C@H](CO)N1C[C@H](C)[C@@H](CN(C)Cc2ccc(Oc3ccccc3)cc2)Oc2ccc(NC(=O)CCCN(C)C)cc2C1=O	1	1.2*	21	16	4
COc1ccc(CN(C)C[C@H]2OCCCC[C@@H](C)Oc3ccc(NC(=O)CCC(F)(F)F)cc3C(=O)N([C@H](C)CO)C[C@@H]2C)cc1	1	0	-2	8	8
CCOC(=O)C1(CCCc2ccccc2)CCN(C(=O)c2cc(C)nc(C)n2)CC1	19	0	-2	-5	1
C[C@H](CO)N1C[C@H](C)[C@@H](CN(C)Cc2ccc(C(=O)O)cc2)OCCCC[C@H](C)Oc2ccc(NC(=O)c3ccncc3)cc2C1=O	1	0	-3	96*	-8
C[C@H](CO)N1C[C@H](C)[C@@H](CN(C)C)Oc2ccc(NC(=O)Nc3ccc(C(F)(F)F)cc3)cc2CC1=O	0	-1	9	-5	12
COC(=O)C1Cc2c([nH]c3ccccc23)C2(CCN(Cc3ccccc3)CC2)N1 (stereo not given)	-8	0	30*	2	-5
CO[C@H]1CN(C)C(=O)c2cc(NC(=O)c3ccc(F)cc3)ccc2OC[C@@H](C)N(C(C)=O)C[C@H]1C	-2	0	3	12	-9
COc1ccc(N2C(=O)N3[C@H](c4cccc(C)c4)[C@@H]4C(=O)N(Cc5ccccc5)C(=O)[C@@H]4[C@]3(Cc3ccccc3)C2=O)cc1	-1	0	-4	-14	82*
CCC(C)NC(=O)C(=O)NC1CCCC1 (stereo not given)	-5	44*	-1	-11	-8
COc1ccc([N+](=O)[O-])cc1Nc1c2ccccc2nc2ccccc12	4	0	4	-7	4
Cc1cc(NC(=O)CSc2nnc(C3COc4ccccc4O3)n2N)no1 (stereo not given)	-3	43*	-1	-8	2
O=S(=O)(Nc1cccc(S(=O)(=O)N2CCCC2)c1)c1ccccc1F	-2	0	-1	-7	-3
CC12N=C3SCc4ccccc4CN3[C@H](c3ccccc3O1)[C@H]2CO[Si](C)(C)C(C)(C)C	-1	0	2	15	-8
COc1ccc(NC(=O)N(C)C[C@H]2Oc3ccc(NC(=O)C4CCCCC4)cc3C(=O)N([C@H](C)CO)C[C@H]2C)cc1	3	0	-2	5	0
COc1ccc(S(=O)(=O)Nc2ccc3c(c2)C(=O)N([C@H](C)CO)C[C@H](C)[C@H](CN(C)C(=O)Nc2ccc(C(F)(F)F)cc2)OCCCC[C@H](C)O3)cc1	-3	0	2	-13	76*
O=C(CSc1cccc[n+]1[O-])N1CCCCCC1	26	0	-1	-15	·
O=C(C[C@H]1CC[C@H](NS(=O)(=O)c2ccccc2)[C@@H](CO)O1)NCc1ccncn1	-1	0	-1	-15	15
O=C1ON=C(c2ccccc2[N+](=O)[O-])/C1=C/c1cccc([N+](=O)[O-])c1O	65*	0	-4	-8	-1
CCC(=O)N(C)C[C@@H]1Oc2cc(C#CCOC)ccc2S(=O)(=O)N([C@H](C)CO)C[C@@H]1C	2	0	0	-13	-3
CCOC(=O)[C@H]1[C@H]2COc3ccc(Br)cc3[C@H]2N2C(=O)CNC(=O)[C@@]12C	5	0	4	-9	62*
C[C@@H]1CN([C@H](C)CO)C(=O)Cc2cc(NC(=O)Nc3ccc(C(F)(F)F)cc3)ccc2O[C@H]1CN(C)Cc1ccc(C(F)(F)F)cc1	1	0	-2	-14	6
O=C([C@H]1[C@H](CO)[C@H]2Cn3c(cccc3=O)[C@H]2N1CCC(F)(F)F)N1CCCCC1	-3	0	-3	-30	-15
CCC(=O)N1CCC2(CC1)CN(Cc1ccc(Cl)cc1)[C@H](CO)c1[nH]c3cc(OC)ccc3c12	2	0	-3	-45	2
